Reference: PubChem BioAssay AID686978 (National Center for Advancing Translational Sciences (NCATS), 2013)
The campaign covered roughly 420,000 compounds. About 64,000 (15%) were called active. About 27% were inconclusive and are not listed. The list is a sample of the results. Unmarked numbers belong to inactive results. The call rests on the fitted dose curve; in most records, active means well fitted inhibition curve with a large enough effect; inconclusive means small, poorly fitted or top-dose-only effect; inactive means flat fitted curve, though single readings scatter.

Experiment: qHTS for Inhibitors of human tyrosyl-DNA phosphodiesterase 1 (TDP1): qHTS in cells in absence of CPT; further: nearly all actives have a fitted effect of over 55% in size
Settings: DT40 Tdp1-/- hTDP1 cells, no CPT, ATP luminescence, 48 h; activity change, negative = growth inhibition: at 46.2 µM (top of the series)
How it was run: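 Luminescent ATP content (CellTiter-Glo) served as the growth readout. Knockout chicken DT40 cells expressing human TDP1 were exposed to compounds without camptothecin for a minimum 48 hr at 37 °C.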
On the % scale 0 is the no-effect control and ±100 the full control effect; potency means the concentration at half of the fitted maximal effect.

| Structure (SMILES) | activity change, negative = growth inhibition [%] | Potency |
| --- | --- | --- |
| CC(OC(=O)c1cc2ccccc2o1)C(=O)Nc1ccc(N2CCOCC2)cc1 (centres undefined) | -12.7 |  |
| CCC(C)(C)NC(=O)C1c2ccccc2Oc2ccccc21 | -10.4 |  |
| Oc1ccc2ccccc2c1N=Nc1nccs1 |  | 0.651 µM (active) |
| CSCCC(NC(=O)c1ccco1)C(=O)OCC(=O)Nc1ncc(Cl)c(C)c1Cl (centres undefined) | -20 |  |
| Cc1cc(C)nc(SCC(=O)c2ccc(Cl)cc2)n1 | -20.5 |  |
| CCC(CC)c1nn2cc(-c3ccccc3)nc2s1 | -10.9 |  |
| CCOc1ccc(-c2nc(N)ncc2-c2ccccc2OC)c(O)c1 | -77.4 |  |
| O=C(CNC(=O)c1cccs1)N/N=C/c1cccc(Br)c1 | -4.86 |  |
| O=C(NCc1cccnc1)c1cccnc1Sc1ccc(Cl)cc1 | -1.61 |  |
| COc1cc(=O)n2c(c1C(=O)NCc1ccco1)CCN(Cc1ccccc1)CC2 | -17.1 |  |
| Cc1nn(-c2ccccc2)c(C)c1/C=C/C(=O)OC(C)C(N)=O (centres undefined) | -4.84 |  |
| COc1ccc(S(=O)(=O)N2CCCCC2)cc1Br | -14.8 |  |
| CC(C)[C@@H]1NC(=O)c2cc([N+](=O)[O-])cc(I)c2NCCC[C@@H](C(=O)NC(CC(=O)O)C(N)=O)NC(=O)[C@H](CO)NC1=O (some centres undefined) | 5.19 |  |
| Cn1c(CCN2CCCCCC2)nc2cc(NC(=O)Nc3ccccc3)ccc21 |  | 23.1 µM (active) |
| CC[C@]12c3[nH]c4cc(CCC(=O)N(C)C)ccc4c3CCN1C(=O)[C@@H](CC(=O)NCCCN(C)C)C[C@@H]2C(=O)N1CCN(C(=O)c2ccco2)CC1 | -4.3 |  |
| COc1cc(OC)c(NC(=O)c2cc(S(=O)(=O)N3CCCC3)cn2C)cc1Cl | -7.62 |  |
| Cc1oc(-c2cccc(NC(=O)c3ccccc3)c2)nc1CNC(=O)c1cnc2ccccn2c1=O | -2.25 |  |
| Cc1ccc(NC(=O)C2CCC(C(C)(C)C)CC2)cc1S(=O)(=O)N1CCOCC1 (centres undefined) |  | 20.6 µM (active) |
| Cc1ccc2c(C)nc(N3CCCC(C(=O)NC(C)(C)CO)C3)nc2c1 (centres undefined) | -23.1 |  |
| CC(C)(C)c1ccc(C(=O)NCCn2c(N)c(C#N)c3nc4ccccc4nc32)cc1 |  | 29.1 µM (active) |
| Cc1ccc(-c2ccc(CN3C(C(C)C)C(=O)N(Cc4cn(CCC5OCCCO5)nn4)CCS3(=O)=O)cc2)cc1 (centres undefined) |  | 11.6 µM (active) |
| Cc1ccc(/C=N/NC(=O)Cn2ccc(C(F)(F)F)n2)o1 | -0.299 |  |
| O=C(NCc1cc(F)cc(C(F)(F)F)c1)C1CCC(=O)N(C2CCCC2)C1 (centres undefined) | 14 |  |

| Structure (SMILES) | activity change, negative = growth inhibition [%] | Potency |
| --- | --- | --- |
| COc1ccccc1NC(=O)C1=C(C)Nc2nc3ccccc3n2C1c1cccs1 (centres undefined) |  | 3.26 µM (active) |
| O=C(c1c(Cl)cccc1Cl)N1CCN(c2cccc3[nH]ccc23)CC1 | -22.9 |  |
| Cc1ccc(NC(=S)NC2CCCC2)cc1 | -53.3 |  |
| CCCCN(C)Cc1c(C)[nH]c2ccc(Cl)cc2c1=O | -8 |  |
| CC(=O)Oc1ccc(OC(C)=O)c2c1C1C=CC2CC1 |  | 16.4 µM (active) |
| O=C(Cc1ccccc1)N1N=C(c2ccncc2)CC1(O)C(F)(F)F (centres undefined) | -21.2 |  |
| COc1ccc(-c2cc(C(F)(F)F)n3nc(C(=O)N4CCOCC4)c(Cl)c3n2)cc1 |  | 29.1 µM (active) |
| CCOCCN(C=O)c1cccc(OC)c1 |  | inactive |
| O=C(O)C1CCN1C1CCCCC1 (centres undefined) | -3.77 |  |
| COc1ccc(N)c(C)c1 | -0.894 |  |
| O=C(NCCCN1CCCCCC1)c1ccc(N2CCCC2=O)cc1 | -2.76 |  |
| O=C(OCC(O)C(O)COC(=O)c1ccccc1)c1ccccc1 (centres undefined) | -8.97 |  |
| C/C(CC(=O)N1CCN(C=O)CC1)=N\NC(=O)c1ccc(Br)cc1 | -7.46 |  |
| O=C(/C=C/c1c(Cl)cccc1Cl)NCc1ccccc1 | 0.863 |  |
| C=CCC(NC(=O)Cc1ccccc1)C(=O)NCCC (centres undefined) | -4.55 |  |
| Cc1c(O)cc2c(c1C)O[C@](C)(CCC[C@H](C)CCC[C@H](C)CCCC(C)C)CC2 | -16.5 |  |
| COc1ccc(NS(=O)(=O)c2ccc(NC(=O)c3ccc(N(C)S(C)(=O)=O)cc3)cc2)cc1 |  | 8.2 µM (active) |
| CSCCC(NC(=O)c1ccc(=O)n(C)n1)c1nc2ccccc2[nH]1 (centres undefined) | -21.1 |  |
| Cn1c(=O)c2c(SCC(=O)N3CCOCC3)nc(C3CC3)nc2n(C)c1=O | -17.1 |  |
| Cc1noc(C)c1COc1ccc2ccc(=O)oc2c1 | 1.31 |  |
| Cn1c(-c2ccc(C(=O)c3ccccc3)s2)nc2ccccc21 | -29.8 |  |
| O=C(NC(Cc1ccccc1)C(=O)O)/C(=C\c1ccccc1)NC(=O)c1ccco1 (centres undefined) | 2.76 |  |
| CC(=O)Nc1c(C)nn(-c2ccccc2)c1N1CCC(C(=O)Nc2cc(Cl)ccc2C)CC1 | -0.851 |  |

| Structure (SMILES) | activity change, negative = growth inhibition [%] | Potency |
| --- | --- | --- |
| COc1cc(=O)n2c(c1C(=O)NC(C)c1ccco1)CCN(C(=O)c1cn3ccc(C)cc3n1)CC2 (centres undefined) | -7.59 |  |
| O=C(NCc1ccc(F)cc1)c1cc(C2CCCCN2C(=O)c2ccccn2)on1 (centres undefined) |  | 20.6 µM (active) |
| Cc1ccc(S(=O)(=O)N2CCN(c3nc(-n4cnc5ccccc54)nc4ccccc34)CC2)cc1 | -11.9 |  |
| Cc1ccc(S(=O)(=O)N2[C@@H](Cc3ccccc3)CO[C@H]2CC(=O)OCc2ccccc2)cc1 |  | 23.1 µM (active) |
| O=C(O)C1CCCN(S(=O)(=O)c2cccc3cccnc23)C1 (centres undefined) | -2.56 |  |
| Cc1ccc(-c2nnc(SCc3ccccc3C)o2)cc1 | -26.2 |  |
| Cc1cccc(NC(=O)Nc2ccc(OCc3ccccc3)cc2)n1 | 3.3 |  |
| Cc1cccc(C(=O)Nc2ccccc2-c2nnn(CC(=O)Nc3ccc4c(c3)OCCO4)n2)c1 | -29.8 |  |
| COc1ccc(CC(=O)N/N=C(\C)c2ccccn2)cc1 |  | 7.31 µM (active) |
| COc1ccc(CN(CC(=O)NC2CCCC2)C(=O)CCC(=O)Nc2cc(C)on2)cc1 | -10.2 |  |
| CCCCn1nnnc1NCc1cc(OC)c(OC)c(OC)c1 | -16 |  |
| COCCN(Cc1cc2cc3c(cc2nc1Cl)OCO3)C(=O)c1cccc(C)c1 |  | 16.4 µM (active) |
| COc1ccc(O)c(C=Nc2cc(C)on2)c1 | 0.215 |  |
| CCN1C(=O)CS/C1=N\c1nccs1 | -2.04 |  |
| O=C(CCN1C(=O)[C@@H]2Cc3ccccc3CN2C1=O)NCCc1ccccc1 | -4.81 |  |
| COC(=O)[C@@H]1C[C@@]2(O)[C@H](O)[C@H](O)[C@H](O)C[C@H]2N1Cc1ccc(C)s1 | 2.33 |  |
| Cc1cc(C)cc(NC(=O)Cn2cnc3c(nnn3Cc3ccc(F)cc3)c2=O)c1 | 0.0292 |  |
| O=C(O)c1ccc2c(=O)n3c(nc2c1)/C(=C/c1ccc(Cl)c([N+](=O)[O-])c1)CC3 | -11 |  |
| CCCn1nc(NS(=O)(=O)c2ccc(F)cc2)c2cc3ccccc3nc21 | 16.6 |  |
| COc1ccc(OC)c(C(c2nnnn2C(C)(C)C)N2CCc3ccccc3C2)c1 (centres undefined) |  | 13 µM (active) |
| N#Cc1cc([N+](=O)[O-])ccc1NC(=O)COC(=O)c1cnccn1 | -19.1 |  |
| CCC(=O)Nc1ccc(C(=O)CSc2nnc(CNc3ccc(Cl)cc3)o2)cc1OC |  | 12.6 µM (active) |
| CCCCNC(=O)OC(C)CNC(=O)OC (centres undefined) | 12.1 |  |
